Drawing on PubChem BioAssay, this text covers composite z-score for 28 molecules.

Chain of Left-right determination factor 2 (Homo sapiens) (O00292 whole entry, looked up): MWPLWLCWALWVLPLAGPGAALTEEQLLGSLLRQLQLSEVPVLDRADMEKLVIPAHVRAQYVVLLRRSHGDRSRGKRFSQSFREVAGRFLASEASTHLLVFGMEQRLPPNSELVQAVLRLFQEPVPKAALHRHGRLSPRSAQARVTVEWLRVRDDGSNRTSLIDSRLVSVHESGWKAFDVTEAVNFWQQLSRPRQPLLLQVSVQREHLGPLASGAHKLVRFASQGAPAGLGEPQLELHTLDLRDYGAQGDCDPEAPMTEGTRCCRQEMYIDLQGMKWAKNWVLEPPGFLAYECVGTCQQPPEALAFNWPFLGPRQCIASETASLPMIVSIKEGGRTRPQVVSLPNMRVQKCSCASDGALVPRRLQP

This assay addresses Left-right determination factor 2 (Homo sapiens) (UniProt O00292). In words: small molecules binding LEFTY2 protein – biochemical, small-molecule microarray, 635 nm fluorescence scan, primary screen (AID 1110). Conditions: higher = more signal.
Consider `COCCOC(=O)N1C(=O)[C@@]2(c3cc(C#CCC(C(=O)OC)C(=O)OC)ccc31)[C@H](c1ccc(OCCO)cc1)N1[C@H](c3ccccc3)[C@H](c3ccccc3)OC(=O)[C@H]1[C@@H]2C(=O)N1CCCCCCC1`, for which the composite z-score amounted to 1.13.

`Cc1ccc(S[C@]2(C(=O)NCC(F)(F)F)CC(=O)N(C3CCCCC3)[C@@H]2c2ccc(CO)cc2)cc1` returned a composite z-score of -0.431.

In turn, `COCCOC(=O)N1C(=O)[C@@]2(c3ccccc31)[C@H](C(N)=O)[C@H]1C(=O)O[C@H](c3ccccc3)[C@H](c3ccccc3)N1[C@@H]2c1ccc(OCCO)cc1` showed a composite z-score of 0.234.

Molecule `C=CCC(OC(C)=O)[C@@H]1[C@@H](N(Cc2ccc(-c3cccc(C(F)(F)F)c3)o2)C(=O)c2cccc3ccccc23)c2cc(OCCCO)ccc2N1C(=O)c1ccc2ccccc2c1` (stereo partly drawn) had a composite z-score of -0.382.

In the case of `COc1ccc(NC(=O)O[C@H]2[C@H](OC(=O)Nc3ccc4c(c3)OCO4)[C@H](OC(=O)Nc3ccc4c(c3)OCO4)[C@@H](OC)O[C@@H]2CO)cc1`, the composite z-score was -0.0444.

For the molecule `[N-]=[N+]=NCc1ccccc1C[C@]1(C(=O)N2CCOCC2)N=C(c2ccc(OCCCO)cc2)O[C@H]1c1ccccc1CN=[N+]=[N-]`, the composite z-score was -0.0716.

Molecule `CCCCC(=C=CC[C@@H](O)c1cccc(OCCO)c1)CCO` came in with a composite z-score of -0.125.

With `CC(C)C[C@@H]1NC(=O)[C@H]2C[C@@H](C(=O)NCCCCCCNC(=O)CS)[C@@H](c3ccc(O)cc3)N2C1=O`, the composite z-score is 0.719.

In turn, `C=CCC(OC(C)=O)[C@@H]1[C@@H](N(Cc2cc3ccccc3o2)C(=O)Cc2ccc(OC)cc2)c2cc(OCCCO)ccc2N1C(=O)Cc1ccc(OC)cc1` (stereo partly drawn) yielded a composite z-score of -0.0735.

Consider `COc1ccc([Si](C)(C)[C@H]2[C@H](CCn3cc([C@H](O)c4ccccc4)nn3)O[C@@]3(C(=O)N(c4ccccc4)c4ccccc43)[C@@H]2C)cc1`, for which the composite z-score was -0.202.

`Cc1ccccc1C(O)C1C=CC2C(=O)N(c3ccccc3)C(=O)C2N1Nc1ccccc1F` (stereo not drawn) yielded a composite z-score of -0.0612.

For the molecule `C=CC[C@@]1(C(=O)N(C)C)N=C(c2ccc(OCCCO)cc2)O[C@@H]1c1ccccc1`, the composite z-score was 0.191.

`CCCCC(O)C1C=CC2C(=O)N(C)C(=O)C2N1Nc1ccccc1` (stereo not drawn) displayed a composite z-score of -0.431.

In the case of `COC(=O)C1=CC(CCCO)=CC(c2ccc(CN3CCCC3)cc2)N(Cc2sc3ccccc3c2Cl)C=C1C(=O)OC` (stereo not drawn), the composite z-score amounted to 1.17.

The molecule `C=C(/C(=C/C[C@@H](OC(C)=O)c1ccccc1OCCO)c1cc(C(=O)OC)ccc1OC)C(C)C` gave a composite z-score of -0.0061.

`CCCC=C(CCC)[C@@H](NC(=O)c1ccccc1)c1ccc(C(=O)OC)cc1` showed a composite z-score of 0.898.

As to `COC(=O)[C@@]1(Cc2ccc(OC)cc2)[C@@H]2[C@@H](CC(=O)[C@H]2CC(=O)C(=O)N2CCCC2)CN1C(=O)c1ccccc1`, the composite z-score is 0.352.

As to `CCCCCN1CC=CC23O[C@@H]4C=CCOC(=O)[C@@H]4[C@H]2C(=O)N(CCCCCO)[C@@H]3C1=O` (stereo partly drawn), the composite z-score was -1.19.

As to `COc1ccc(CCNC(=O)[C@@]2(Sc3ccc(C)cc3)CC(=O)N(Cc3cc(C(F)(F)F)cc(C(F)(F)F)c3)[C@@H]2c2ccc(CO)cc2)cc1`, the composite z-score was -2.47.

Molecule `CN1C(=O)[C@]2(CCC(=O)OC(C)(C)C)N=C(c3ccc(OCCCO)cc3)O[C@@H]2c2ccccc21` displayed a composite z-score of -0.0515.

`COC(=O)[C@@]1(Cc2ccccc2CN=[N+]=[N-])COC(c2ccc(OCCCO)cc2)=N1` gave a composite z-score of -2.75.

As for `CCCC[C@H]1OB(O)C[C@H]2C1=C(C)C[C@H]1C(=O)C=CC(=O)[C@H]12`, the composite z-score was 0.686.

Regarding `O=C1O[C@H](c2ccccc2)[C@H](c2ccccc2)N2[C@H]1[C@@H](C(=O)NC[C@H](O)c1ccccc1)[C@]1(C(=O)Nc3ccc(C#CCCO)cc31)[C@H]2c1ccccc1OCCO`, the composite z-score is -0.66.

`CCC[C@@H]1[C@@H](Sc2ccccc2)[C@@H](C(=O)O)[C@H](c2ccc(C)cc2)N1S(=O)(=O)c1ccc(C)cc1` registered a composite z-score of 0.241.

`CC(C)(C)OC(=O)CC[C@]1(C(=O)N2CCOCC2)N=C(c2ccc(OCCCO)cc2)O[C@H]1c1ccccc1CN=[N+]=[N-]` gave a composite z-score of -0.457.

As for `COC(=O)[C@@]1(Cc2ccc(F)cc2)[C@H]2c3cc(C(=O)N(C)C)n(CCN4CCOCC4)c3C[C@H]2CN1C(=O)c1ccccc1`, the composite z-score was determined as 0.134.

For `O=C1OCCC/C=C\[C@H]2OC34C=CCN(Cc5ccccc5)C(=O)[C@H]3N(CCCCCO)C(=O)[C@@H]4C12` (stereo partly drawn), the composite z-score was -0.296.

Molecule `CCOC(=O)C[C@H]1[C@H](OC(=O)c2ccc(C(=O)c3ccccc3)cc2)[C@@H](NC(=O)c2ccc3ccccc3c2)c2cc(OCCCO)ccc2N1C(=O)c1ccc2ccccc2n1` came in with a composite z-score of 0.23.
